Laboratory results published in PubChem BioAssay AID1159580 (chemical genetic matrix, 2015).
The campaign covered roughly 5,500 compounds. About 2,000 (36%) were called active. Not shown: some 18% with an inconclusive outcome. No stated cut-off is given here; in the data, active means normalized growth mostly below about 0.91 (no sharp cut-off); inconclusive means no clear call, values can overlap the other calls; inactive means mostly above about 0.92. The list shows a part of the results.

Test: chemical genetic growth profiling, strain panel (AID 1159580);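 further: tested at 20 µM; growth read once vehicle control cultures reached saturation at 30 °C; 1 = growth at the plate median or of vehicle wells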
Conditions: S. cerevisiae deletion strains, growth OD

Measured: normalized growth

CC(C)NCC(O)COc1ccc(COCCOC(C)C)cc1 (stereo not given)
inactive: locus YAL021C, strain ccr4, stronger effect = lower value 1 | locus YAL026C, strain drs2, stronger effect = lower value 1.01 | locus YAL030W, strain snc1, stronger effect = lower value 0.998 | locus YBL061C, strain skt5, stronger effect = lower value 0.997 | locus YBR009C, strain hhf1, stronger effect = lower value 0.998 | locus YBR023C, strain chs3, stronger effect = lower value 0.998 | locus YBR171W, strain sec66, stronger effect = lower value 1 | locus YBR231C, strain swc5, stronger effect = lower value 1 | locus YBR279W, strain paf1, stronger effect = lower value 1 | locus YCL011C, strain gbp2, stronger effect = lower value 1.01 | locus YCL016C, strain dcc1, stronger effect = lower value 0.999 | locus YCL061C, strain MRC1, stronger effect = lower value 1 | locus YCL069W, strain vba3, stronger effect = lower value 1 | locus YCR088W, strain abp1, stronger effect = lower value 0.997 | locus YDL005C, strain med2, stronger effect = lower value 1 | locus YDL040C, strain nat1, stronger effect = lower value 1 | locus YDR001C, strain nth1, stronger effect = lower value 1.01 | locus YDR069C, strain doa4, stronger effect = lower value 1.02 | locus YDR137W, strain rgp1, stronger effect = lower value 1.02 | locus YDR159W, strain sac3, stronger effect = lower value 0.979 | locus YDR195W, strain ref2 0.97 | locus YDR297W, strain sur2, stronger effect = lower value 1.01 | locus YDR334W, strain swr1, stronger effect = lower value 1 | locus YDR335W, strain msn5, stronger effect = lower value 1 | locus YDR392W, strain spt3, stronger effect = lower value 0.947 | locus YEL003W, strain gim4, stronger effect = lower value 1 | locus YEL037C, strain rad23, stronger effect = lower value 1.02 | locus YEL061C, strain CIN8 (second series), stronger effect = lower value 1 | locus YER015W, strain faa2, stronger effect = lower value 0.995 | locus YER016W, strain bim1, stronger effect = lower value 0.988 | locus YER111C, strain swi4, stronger effect = lower value 1 | locus YER155C, strain BEM2 (second series), stronger effect = lower value 1 | locus YFR010W, strain ubp6, stronger effect = lower value 1.03 | locus YGL167C, strain pmr1, stronger effect = lower value 1.01 | locus YGL173C, strain kem1, stronger effect = lower value 1 | locus YGL227W, strain vid30, stronger effect = lower value 1 | locus YGL240W, strain doc1, stronger effect = lower value 1 | locus YGL253W, strain hxk2, stronger effect = lower value 0.999 | locus YHR013C, strain ard1, stronger effect = lower value 0.995 | locus YHR027C, strain rpn1, stronger effect = lower value 0.999 | locus YHR030C, strain SLT2, stronger effect = lower value 1.04 | locus YHR079C, strain IRE1, stronger effect = lower value 1.05 | locus YHR142W, strain chs7, stronger effect = lower value 1.01 | locus YJL092W, strain hpr5, stronger effect = lower value 0.994 | locus YJL095W, strain BCK1 (second series), stronger effect = lower value 1 | locus YJL095W, strain BCK1, stronger effect = lower value 0.976 | locus YJL115W, strain asf1, stronger effect = lower value 0.999 | locus YJL129C, strain trk1, stronger effect = lower value 1 | locus YJL154C, strain vps35, stronger effect = lower value 1.01 | locus YJL164C, strain tpk1, stronger effect = lower value 1.01 | locus YJL166W, strain qcr8, stronger effect = lower value 1.01 | locus YJL187C, strain SWE1, stronger effect = lower value 1.01 | locus YJR066W, strain TOR1, stronger effect = lower value 0.987 | locus YKL160W, strain elf1, stronger effect = lower value 1 | locus YKR026C, strain gcn3, stronger effect = lower value 0.986 | locus YKR091W, strain srl3, stronger effect = lower value 1 | locus YLL001W, strain dnm1, stronger effect = lower value 0.983 | locus YLL026W, stronger effect = lower value 0.998 | locus YLL041C, strain sdh2, stronger effect = lower value 1 | locus YLR027C, strain aat2, stronger effect = lower value 0.998 | locus YLR113W, strain HOG1, stronger effect = lower value 0.984 | locus YLR221C, strain rsa3, stronger effect = lower value 1.01 | locus YLR258W, strain gsy2, stronger effect = lower value 0.999 | locus YLR262C, strain YPT6 (second series), stronger effect = lower value 1.01 | locus YLR320W, strain mms22, stronger effect = lower value 0.999 | locus YLR342W, strain FKS1, stronger effect = lower value 1 | locus YLR357W, strain rsc2, stronger effect = lower value 0.982 | locus YLR370C, strain arc18, stronger effect = lower value 1 | locus YLR384C, strain iki3, stronger effect = lower value 0.999 | locus YML120C, strain ndi1, stronger effect = lower value 0.984 | locus YMR058W, strain fet3, stronger effect = lower value 1.01 | locus YMR125W, strain sto1, stronger effect = lower value 0.994 | locus YMR129W, stronger effect = lower value 1 | locus YMR205C, strain PFK2, stronger effect = lower value 0.981 | locus YMR231W, strain pep5, stronger effect = lower value 0.998 | locus YNL071W, strain lat1, stronger effect = lower value 1.01 | locus YNL183C, strain NPR1, stronger effect = lower value 0.996 | locus YNL209W, strain ssb2, stronger effect = lower value 1 | locus YNL248C, strain rpa49, stronger effect = lower value 0.999 | locus YNL322C, strain KRE1 (second series), stronger effect = lower value 0.987 | locus YNR049C, strain mso1, stronger effect = lower value 1 | locus YOR001W, strain rrp6, stronger effect = lower value 1 | locus YOR070C, strain gyp1, stronger effect = lower value 1.01 | locus YOR080W, strain dia2, stronger effect = lower value 0.997 | locus YOR083W, strain WHI5, stronger effect = lower value 1 | locus YOR106W, strain vam3, stronger effect = lower value 1.01 | locus YOR231W, strain MKK1, stronger effect = lower value 1.03 | locus YOR265W, strain rbl2, stronger effect = lower value 1.03 | locus YOR270C, strain vph1, stronger effect = lower value 1.01 | locus YOR290C, strain snf2, stronger effect = lower value 1 | locus YPL051W, strain arl3, stronger effect = lower value 1 | locus YPL078C, strain atp4, stronger effect = lower value 1.01 | locus YPL106C, strain sse1, stronger effect = lower value 1 | locus YPL240C, strain hsp82, stronger effect = lower value 1.01 | locus YPL256C, strain CLN2, stronger effect = lower value 1.03
